Data taken from PubChem BioAssay (NCI).
About 79,000 compounds went through this panel and 15% of them were active in at least one assay; those are over-represented in the sample as a whole. Values without a mark were called inactive. Calls of active or inactive are those of the source. Rule as the data show it: active = growth inhibition above about 70%; inactive = the rest.

Test: NCI Yeast Anticancer Drug Screen. Data for the mlh1 rad18 strain (AID 175)
Details: S. cerevisiae mlh1 rad18 strain growth inhibition; at 50.0 µM; stronger effect = higher value
Method in brief: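 Cells of a genetically altered yeast strain, deficient in DNA damage repair, were treated with compound. Their growth was then compared with that of vehicle-treated cultures to give inhibition.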

| SMILES | growth inhibition |
| --- | --- |
| c1ccc2nc3ccccc3nc2c1 | 75% (active) |
| O=C(NCCCl)Nc1c2ccccc2nc2ccccc12 | 37% |
| CC1=C2CCC3C(CCC4(C)C(C(C)CCCC(C)C)CCC34)C2(C)CCC1=O (configuration not stated) | 10.9% |
| Cc1cccc(Cl)c1NC(=O)/C=C/c1ccccc1 | -6.65% |
| O=C1/C(=C/c2ccc(Cl)cc2)CSC/C1=C\c1ccc(Cl)cc1 | -9.1% |
| CCOC(=O)c1c(N)sc2c1CCCCC2 | 61.1% |
| CC(C)NC(=O)O/N=C1\CCC2[C@@H]3CC=C4C[C@@H](OC(=O)NC(C)C)CC[C@]4(C)C3CC[C@]12C (some centres not stated) | 92% (active) |
| COc1ccc2c(c1)c(=O)c1c(NCCN(C)C)ccc3nnn2c31 | 79.7% (active) |
| CCCC(=O)N(C(=O)CCC)C1=C(Cl)C(=O)c2ccccc2C1=O | 86.6% (active) |
| CN(C)C1C=CCC(c2ccccc2)C1[N+](=O)[O-] (configuration not stated) | 98.8% (active) |
| CC(=O)NC1C(=O)CC(c2ccccc2)N(C)C1c1ccccc1 (configuration not stated) | 31.7% |
| CCCCC#CCCOC(=O)C#CCCCC | 3.25% |
| CC1C[C@]2(C)C(=S)Nc3ccccc3[C@@H]2Nc2ccccc21 (some centres not stated) | 63.3% |
| O=[N+]([O-])/C=C/c1c[nH]c2c1ccc1ccccc12 | 93.5% (active) |
| CCC[CH2][Sn]([S][Sn]([CH2]CCC)([c]1ccccc1)[c]1ccccc1)([c]1ccccc1)[c]1ccccc1 | 99.3% (active) |
| CCN(CC)CCCCNc1ccc(Cl)cc1 | 71.6% (active) |
| C[n+]1c(/C=C\c2ccccc2)sc2ccccc21 | 87% (active) |
